Only some compounds are listed: those with a hit (about 4.7% of all), similar ones and a draw of the others.
D1 antagonist: blocks dopamine activation of the human D1 receptor; HEK293 TREx D1 cells, calcium flux, dopamine EC80; hits give low values; activity change, negative = inhibition, % at 10 µM; actives 3.2% (n = 360,000); in the data active = activity change below about -30%; also: % is scaled to controls: 0 for no effect and ±100 for the full control effect
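Cells carrying a force-coupled, tetracycline-inducible human D1 receptor report calcium flux. Each well gets a 10 s baseline, compound with 180 s monitoring, then an EC80 dopamine stimulus with a second 180 s kinetic read.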
TRHR PAM: allosterically enhances the human TRH receptor. enhancement, % at 2 µM. TRHR cells, fluo-8 calcium fluorescence, EC20 TRH enhancement. AID 493056. actives 0.66% (n = 360,000); in the data active = enhancement above about 30%; also: 0% is about no effect
Target sequence (P34981 whole entry, looked up): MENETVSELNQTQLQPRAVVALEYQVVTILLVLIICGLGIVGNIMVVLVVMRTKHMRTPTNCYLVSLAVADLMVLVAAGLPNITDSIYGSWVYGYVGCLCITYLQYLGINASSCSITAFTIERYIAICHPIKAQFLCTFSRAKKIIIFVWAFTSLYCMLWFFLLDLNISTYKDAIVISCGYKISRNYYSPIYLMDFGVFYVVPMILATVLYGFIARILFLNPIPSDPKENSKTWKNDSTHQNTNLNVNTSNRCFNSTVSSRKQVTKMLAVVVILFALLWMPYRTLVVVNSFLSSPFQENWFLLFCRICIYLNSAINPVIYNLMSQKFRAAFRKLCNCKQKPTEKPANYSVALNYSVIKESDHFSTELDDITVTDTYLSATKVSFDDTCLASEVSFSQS
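TRHR-expressing cells loaded with fluo-8 calcium dye were read kinetically (ex 480/em 530) during compound addition, then stimulated with an EC20 of TRH (10 nM final). Enhancement of the Gq-mediated intracellular calcium response was scored.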
D1 agonist: activates the human D1 dopamine receptor | HEK293 T-REx D1 cells, calcium flux, agonist mode | activation, % at 2 µM | actives 1% (n = 360,000) | P21728; also: 0% is about no effect
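Inducible HEK293 T-REx D1 cells, force-coupled to calcium signalling, were plated at 4000 cells/well with tetracycline and held overnight at 30 C. After no-wash calcium dye loading, compound-evoked calcium rise over 180 s flagged agonists.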
TRHR agonist: agonists of human TRH receptor | P34981 | TRHR cells, calcium flux fluo-8, FDSS agonist mode | activation, % at 2 µM | actives 0.18% (n = 360,000) | AID 493084; also: 0% is about no effect
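TRHR-expressing cells, plated overnight in medium with 10% serum, were loaded with fluo-8 calcium dye at room temperature. After a 10 s baseline, library compound was pin-added and calcium release was recorded kinetically (ex 480/em 530) as agonist response.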
D1 PAM: potentiators of human D1 dopamine receptor | P21728 | HEK293 TREx D1 cells, calcium flux, dopamine EC20 potentiation | potentiation, % at 10 µM | actives 0.036% (n = 360,000); in the data active = potentiation above about 30%; also: 0% is about no effect
* = called active by the depositor; . = no result shown. Rule as the data show it, unless noted: active = activation above about 30%; inactive = the rest.

SMILES | D1 antagonist | TRHR PAM | D1 agonist | TRHR agonist | D1 PAM
Cc1ncc(CN2CCN(Cc3ccccc3)C(CCO)C2)s1 (stereo not drawn) | -6 | 22 | 0 | -1 | 5
CCc1ccc(Nc2cc(C(=O)NCCCN3CCOCC3)c3ccccc3n2)cc1 | -26 | 11 | 51* | -1 | -6
O=S(=O)(Nc1nc2n(n1)C(c1ccccc1)C=C(c1ccc(Cl)cc1)N2)c1ccccc1 (stereo not drawn) | -14 | 0 | 32* | 8 | 0
Cc1cccc(CSCCNC(=O)CN(c2ccccc2)S(=O)(=O)N(C)C)c1 | -5 | -4 | 30 | -1 | -7
Cc1cccc(C(=O)NNC(=O)c2c(O)c3ccccc3n(C)c2=O)c1 | 2 | 37* | 17 | -1 | 0
Cc1ccc(NC(=O)c2cnc(SCC(=O)N3CCOCC3)n(C)c2=O)cc1C | . | 3 | 0 | 0 | 1
O=C(CCN1C(=O)C2C3CCC(C3)C2C1=O)OCC(=O)c1cccc([N+](=O)[O-])c1 (stereo not drawn) | -6 | 2 | 3 | 0 | 5
Cc1ccccc1Cn1cc(S(=O)(=O)c2ccc(F)cc2)c(=O)c2cc3c(cc21)OCO3 | -12 | 5 | 3 | 0 | -1
Cc1cc(C)c(CN2C(=O)c3ccccc3S(=O)(=O)c3ccc(C(=O)OCC4CCCO4)cc32)c(C)c1 (stereo not drawn) | -4 | -5 | 1 | 0 | -3
COc1ccc(C2C(C#N)=C(N)Oc3cc(C)n(Cc4ccncc4)c(=O)c32)cc1 (stereo not drawn) | -35* | 5 | 0 | 0 | -2
COc1ccc(N=Cc2oc3ccc4ccccc4c3c2O)cc1 | -4 | -2 | 78* | 24 | 0
CC(=O)c1cc(-c2ccc(F)cc2)n(CCC(=O)NC2CCCCC2)c1C | 2 | 1 | 1 | -1 | -6
O=C(COC(=O)C1(c2ccccc2F)CCCC1)Nc1ncc(C(F)(F)F)cc1Cl | -36* | 5 | 12 | 2 | -5
CN1CCN(S(=O)(=O)c2ccc(NC(=O)Nc3cccc(Cl)c3)cc2)CC1 | -48* | -2 | 11 | 3 | -9
CSc1ccccc1C(=O)NCCOc1cccc(C)c1 | -50* | -6 | 3 | 0 | -4
COc1ccc2cc(CNc3ccc(C)cc3)c(=O)n(CC(=O)Nc3ccc(OC)c(Cl)c3)c2c1 | 11 | -2 | 0 | -1 | -1
Cc1cc2c(cc1S(=O)(=O)Nc1cccc(Cl)c1C)OCCN2C | 0 | 0 | 0 | 0 | 3
O=C(Cn1cc2c(n1)CCCC2)NCCCN1CCN(Cc2ccccc2)CC1 | -24 | 6 | 1 | 0 | -5
COc1cc(NC(=S)N2CCN(C(c3ccccc3)c3ccccc3)CC2)cc(OC)c1 | -32* | 2 | 5 | 1 | 2
Cc1cc(C)c(NC(=O)C2CCN(c3nc4ccccc4n4cccc34)CC2)c(C)c1 | 6 | 3 | 18 | 0 | -1
Cc1ccc(C(C(=O)NC2CCCCC2)N(Cc2ccccc2)C(=O)Cc2c[nH]c3ccccc23)o1 (stereo not drawn) | -82* | -2 | 2 | 0 | -6
Cc1ccc(-n2c(CCC(=O)O)ccc2-c2cccs2)cc1Cl | -57* | 26 | 16 | -1 | -1
Cc1cc(/C=N/Nc2nc(N3CCOCC3)nc(N3CCOCC3)n2)c(C)n1-c1ccccc1 | 5 | 32* | 2 | -1 | -2
CC(CC(=O)N1CCN(c2ccccc2)CC1)S(=O)(=O)c1ccc2c(c1)NC(=O)CO2 (stereo not drawn) | -48* | 1 | 7 | 0 | -2
CCOC(=O)c1ccc(N2C(=O)c3n[nH]c(C)c3C2c2ccc(OC)c(OC)c2)cc1 (stereo not drawn) | -37* | 3 | 1 | 0 | -8
SMILES | D1 antagonist | TRHR PAM | D1 agonist | TRHR agonist | D1 PAM
CCOc1ccccc1Nc1nnc(-c2cc3cc(Cl)ccc3oc2=O)s1 | -10 | -2 | 18 | 2 | -2
COc1ccc(S(=O)(=O)N2CCN(Cc3cccc(Cl)c3)CC2)cc1 | -39* | -1 | 1 | 0 | -2
Cc1ccc(N2CC(C(=O)NCc3nnnn3-c3ccc(C)c(C)c3)CC2=O)cc1C (stereo not drawn) | -3 | -2 | 0 | 0 | 4
O=C(Nc1cccc([N+](=O)[O-])c1)C1C2/C=C\CCCCC21 (stereo not drawn) | -34* | -9 | 12 | 0 | -19
COc1ccc2c(c1)cc1c(=O)n(CC(=O)NCc3ccco3)nc(C)n12 | -17 | 3 | -1 | 0 | 0
COc1cccc(OCCn2cc(/C=N/NC(=O)c3ccncc3)c3ccccc32)c1 | -14 | 14 | 3 | 0 | -3
COc1ccccc1NC(=O)N1CCC(CN2CCc3ccccc3C2)CC1 | 0 | -1 | 1 | 0 | -4
COc1cccc(C(=O)N(Cc2cccnc2)c2nc3c(OC)ccc(C)c3s2)c1OC | . | 0 | 4 | 0 | -2
Cc1c(C(=O)Nc2ccc(Oc3ccccc3)cc2)sc2nc3n(c(=O)c12)CCC3 | -51* | -4 | 8 | 0 | -4
COc1cccc(-c2cc(C(F)(F)F)nc(NCCc3ccc(OC)c(OC)c3)n2)c1 | -53* | -5 | 11 | 1 | 0
Cc1ccc(CNC(=O)CN2C(=O)CSc3ccc(S(=O)(=O)N4CCCC4)cc32)cc1 | 7 | -1 | 1 | 0 | -3
Cc1ccc(-n2nc3c(=S)[nH]nc(C)c3c2C)cc1 | -1 | 2 | 2 | 1 | 1
O=C(CCCN=C1NS(=O)(=O)c2ccccc21)OCC(=O)c1ccccc1 | -30* | 2 | 17 | 2 | -4
CN(CCc1cn[nH]c1)C(=O)CC1C(=O)NCCN1Cc1ccccc1C(F)(F)F (stereo not drawn) | -40* | -3 | 3 | 0 | 0
O=S(=O)(NCCc1csc2nc(-c3ccc(Cl)cc3)nn12)c1cccs1 | . | -4 | 12 | 0 | -3
CCN(CC)CC(O)Cn1c(C)c(-c2ccccc2)c2cc([N+](=O)[O-])ccc21 (stereo not drawn) | 2 | 2 | 34* | 4 | -8
O=C(Nc1cc(Sc2ccccn2)cc([N+](=O)[O-])c1)c1cccc(Cl)c1 | -35* | 17 | 22 | 0 | -8
COc1ccc(CCNC(=O)c2ccc3c(c2)N(Cc2ccc(F)cc2)C(=O)c2ccccc2S3(=O)=O)cc1OC | 9 | -5 | 4 | 1 | -2
CCC(=O)N1CCN(c2ccc(NC(=O)COc3ccccc3Cl)cc2)CC1 | -4 | 0 | 9 | 1 | -3
COc1cccc(NC(=O)C2CC2)c1 | 12 | 6 | 7 | 0 | -6
Cc1ccc(C(=O)NCc2ccc3c(c2)CCO3)cc1C | -48* | -5 | 3 | 0 | -3
CN(C)CCNC(C(=O)Nc1cccc(S(=O)(=O)N2CCOCC2)c1)c1ccccc1 (stereo not drawn) | -15 | 36* | 0 | 1 | -1
CC(C)C[C@H](NC(=O)c1[nH]cnc1C(=O)N[C@H](C)c1ccccc1)C(=O)OC(C)(C)C | 26 | -2 | 5 | 1 | -4

Source: PubChem
